TRHR agonist – agonists of human TRH receptor. activation, % at 2 µM. TRHR cells, calcium flux fluo-8, FDSS agonist mode. 0.18% of 360,000 active
Target sequence (P34981 whole entry, looked up): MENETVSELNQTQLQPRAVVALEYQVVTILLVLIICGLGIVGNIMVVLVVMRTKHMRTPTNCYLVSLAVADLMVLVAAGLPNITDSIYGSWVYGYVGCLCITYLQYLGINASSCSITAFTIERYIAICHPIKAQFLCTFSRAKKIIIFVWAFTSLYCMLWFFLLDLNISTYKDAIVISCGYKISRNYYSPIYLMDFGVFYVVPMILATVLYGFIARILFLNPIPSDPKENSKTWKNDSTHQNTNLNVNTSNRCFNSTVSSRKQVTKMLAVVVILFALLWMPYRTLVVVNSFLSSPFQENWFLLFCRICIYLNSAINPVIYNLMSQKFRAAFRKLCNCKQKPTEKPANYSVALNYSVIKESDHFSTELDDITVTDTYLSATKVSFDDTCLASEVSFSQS
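Fluo-8-loaded TRHR cells; 10 s baseline, compound added, kinetic Ca2+ fluorescence read 1/s, agonist mode.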
D1 antag – blocks dopamine activation of the human D1 receptor; P21728; HEK293 TREx D1 cells, calcium flux, dopamine EC80; stronger effect = lower value; activity change, negative = inhibition, % at 10 µM; 3.2% of 360,000 active; in the data active means activity change below about -30%
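Tetracycline-induced HEK293 Trex D1 cells, force-coupled to calcium, dye-loaded; compounds added and read 180 s, then EC80 dopamine added and calcium flux tracked kinetically another 180 s.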
Glioma ERSR ind – induces the endoplasmic reticulum stress response in human glioma cells; Potency, µM, usual class: activators; 0.02% of 420,000 active; U87-MG GRP78 promoter luciferase reporter, 16 h; active means well fitted activation curve with a large enough effect; further: series mostly up to about 76 µM; nearly all actives have a fitted effect of over 35% in size
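ERSR induction read as luciferase luminescence (Bright-Glo, 10 min at room temperature) in stably transfected human U87-MG glioma cells exposed to compounds for 16 h, using GRP78 as sensor.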
D1 ag – human D1 receptor agonism; AID 504660; P21728; HEK293 T-REx D1 cells, calcium flux, agonist mode; 1% of 360,000 active; activation, % at 2 µM
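Inducible HEK293 T-REx D1 cells, force-coupled to calcium signalling, were plated at 4000 cells/well with tetracycline and held overnight at 30 C. After no-wash calcium dye loading, compound-evoked calcium rise over 180 s flagged agonists.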
TRHR enhancer – allosterically enhances the human TRH receptor; enhancement, % at 2 µM; P34981; 0.66% of 360,000 active; TRHR cells, fluo-8 calcium fluorescence, EC20 TRH enhancement; in the data active means enhancement above about 30%
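TRHR-expressing cells loaded with fluo-8 calcium dye were read kinetically (ex 480/em 530) during compound addition, then stimulated with an EC20 of TRH (10 nM final). Enhancement of the Gq-mediated intracellular calcium response was scored.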
D1 PAM – human D1 dopamine receptor positive modulation | P21728 | HEK293 TREx D1 cells, calcium flux, dopamine EC20 potentiation | potentiation, % at 10 µM | 0.036% of 360,000 active; in the data active means potentiation above about 30%
Numbers stand for hits; - = inactive; . = no result shown; ! = not confirmed by another sample. Sampled rows, rich in hits. Any-hit rate of the full collection: about 4%. Unless noted, no stated cut-off is given here; in the data, active means activation above about 30%; inactive means the rest.

SMILES	TRHR agonist	D1 antag	Glioma ERSR ind	D1 ag	TRHR enhancer	D1 PAM
CN1CCN(S(=O)(=O)c2ccc(N(C)Cc3cccs3)nc2)CC1	-	-38	-	-	-	-
O=C(CCCN1C(=O)c2cccc3cccc(c23)C1=O)Nc1ccon1	-	-	-	-	-	-
Cc1c(C(=O)NCc2cccc(Cl)c2)sc2nc3n(c(=O)c12)CCCC3	-	-	-	32	-	-
CCCCCCCC1=CC2=CC(=O)C(C)(O)C(=O)C2=CN1CCCC (stereo unspecified)	.	.	-	.	.	.
C[C@@H]1C=CCC(=O)OC[C@H](C)C(=O)OC[C@H]2O[C@H]1C=C[C@@H]2O	.	.	-	.	.	.
O=C(Cn1c(C(=O)NCc2ccco2)cc2sccc21)c1ccccc1	-	-	-	-	-	-
O=S(=O)(c1ccc(OC(F)(F)F)cc1)N1CCCC(c2ccccc2)C1 (stereo unspecified)	-	-34	-	-	-	-
CC(=O)Nc1ccccc1-c1nc(CNC(=O)c2ccc(C)cc2)c(C)o1	.	.	-	.	.	.
O=C(NCCS(=O)(=O)N1CCN(Cc2ccccc2)CC1)c1ccccc1	-	-	-	-	-	-
c1ccc2c(Nc3nc(N4CCOCC4)c4ccccc4n3)cccc2c1	-	-47.7	-	-	-	-
COC(=O)c1ccc(N2CCN(S(=O)(=O)c3ccc(Br)cc3)CC2)c([N+](=O)[O-])c1	-	-33	-	-	-	-
Oc1sc(C=Nc2ccc(F)cc2)c2ccccc12	-	-	-	132	-	-
O=C(NNC(=O)c1cc(S(=O)(=O)N2CCOCC2)ccc1Cl)c1ccc(F)cc1	.	.	-	.	.	.
S=C(NCC1CCCO1)N1CCN(c2cccc(Cl)c2)CC1 (stereo unspecified)	-	-	-	-	-	-
C/C(=N\NC(=O)c1cc(C)oc1C)c1ccc2ccccc2c1	-	-42	-	-	-	-
O=C(C(=O)N1CCN(c2ccccc2F)CC1)c1c[nH]c2ccccc12	-	-83	-	-	-	-
Cc1ccc(Nc2nc(NCc3ccco3)c3ccccc3n2)cc1	-	-66.3	-	47.3	-	-
COc1ccc(C(=O)NC(CCSC)C(=O)NCc2nnc3ccccn23)cc1 (stereo unspecified)	-	-	-	-	-	-
COc1ccc(Cl)cc1N1CCN(CCNC(=O)Nc2ccccc2C)CC1	-	-	-	-	-	-
COc1ccc(Cl)cc1NC(=O)Cn1c(=O)n(Cc2nc(C)no2)c(=O)c2ccccc21	-	-	-	-	-	-
CN1CCN(CC#CC(C)(O)C2CC3C=CC2C3)CC1 (stereo unspecified)	-	-74	-	-	-	-
COc1ccc(OC)c(NC(=O)C(OC(=O)CNC(=O)c2ccccc2)c2ccccc2)c1 (stereo unspecified)	-	-	.	-	-	-
COc1ccc(Nc2cc(C)nc(NCc3ccccc3)n2)cc1	-	-	-	-	-	-
COc1ccc(-c2nnc(N3CCOCC3)c3ccccc23)cc1	-	-	-	-	39	-
CN(C)CCC(=O)NCC1OCCc2ccccc21 (stereo unspecified)	-	-34	-	-	-	-
SMILES	TRHR agonist	D1 antag	Glioma ERSR ind	D1 ag	TRHR enhancer	D1 PAM
Cc1cc(NC(=O)CN2C(=O)NC(C)(c3ccc(OC(F)F)cc3)C2=O)no1 (stereo unspecified)	-	-	-	33	-	-
C=CCn1c(SCCN2C(=O)c3ccccc3C2=O)nc2scc(-c3ccc(F)cc3)c2c1=O	.	.	-	.	.	.
CC(=O)c1ccc(C2C=CC(O)C(CO)O2)cc1 (stereo unspecified)	.	.	-	.	.	.
Cn1cnnc1SCC(=O)Nc1ccccc1	-	-	-	-	-	-
C[C@H](NC(=O)C1(c2ccccc2)CCN(C(=O)OC(C)(C)C)CC1)C(=O)N[C@@H](C(=O)O)c1ccccc1	-	-	-	-	-	-
O=C(NCCc1nnc2n1CCN(Cc1ccc3c(c1)CCO3)CC2)c1ccco1	.	.	-	.	.	.
Cc1c(Cl)cccc1NC(=S)N1CCN(Cc2ccc3c(c2)OCO3)CC1	-	-	-	-	-	-
Cc1ccc(-n2nc3c(=S)[nH]nc(C)c3c2C)cc1	-	-	-	-	-	-
CC1CCN(CCOc2cc(Cl)ccc2Cl)CC1	-	-59	-	-	-	-
COc1ccc(C(=O)CN2CCN(S(=O)(=O)c3ccc(F)cc3)CC2)cc1	-	-30	-	-	-	-
O=C(CSc1ccc(-c2ccccn2)nn1)N1CCCc2ccccc21	-	-	-	-	-	-
CCC1CN(C(=O)N2CCC(C(=O)NCCc3ccc(OC)cc3OC)CC2)c2cc(C)ccc2O1 (stereo unspecified)	-	-	-	-	-	-
Cn1c2ccsc2c2ncn(Cc3ccc(F)cc3)c(=O)c21	-	-	-	-	36	-
Cn1c2c(c3cnc4cc(Cl)ccc4c31)CN(Cc1ccc(Cl)cc1)CC2	.	.	-	.	.	.
Cc1cc(OCc2cc(C(=O)N(C)CCOc3ccccc3)no2)cc(C)c1Cl	-	-	-	37	-	-
CCOC(=O)c1ccc(CC(=O)c2ccc(O)c(O)c2O)o1	-	-48	-	-	-	-
Oc1[nH]c(=S)sc1C=C1N=c2ccccc2=N1	-	-	-	-	-	-
COCCNC(=O)c1sc2ncccc2c1-n1c(C)ccc1C	-	-	-	-	-	-
CCCN1C(=O)/C(=C/c2c(NCCCOC(C)C)nc3c(C)cccn3c2=O)SC1=S	-	-	-	43.9	-	-
Cc1nc2ccc(S(=O)(=O)N3CCN(S(=O)(=O)c4c(F)cccc4F)CC3)cc2s1	-	-	.	-	-	-
O=C(O)Cc1ccc(NC(=O)c2ccc3c(c2)C(=O)N(CC2CCCO2)C3=O)cc1 (stereo unspecified)	-	-39	-	-	-	-
Nc1ccc2c3c(cccc13)C(=O)N(c1ccccc1)C2=O	-	-41.9	-	384.4	-	-
Cc1ccc(N2CC(C(=O)OCC(=O)c3c(N)n(CC(C)C)c(=O)n(C)c3=O)CC2=O)cc1 (stereo unspecified)	-	-	-	-	-	-
COc1ccc(C(=O)c2cnc3cc4c(cc3c2C)OCO4)cc1	-	-30	-	-	-	-
Cc1ccc(NC(=O)c2c(C)oc3c2C2=NCCN2C=N3)cc1F	-	-	-	-	-	-
CC(=O)c1cccc(NC(=O)COC(=O)c2ccccc2C)c1	-	-	-	-	31.0	-
N#Cc1cnc(NOCc2ccc(Cl)cc2)nc1	-	-	-	-	-	-
O=C(NC1CC1)c1ccc2sc([C@H]3C[C@H](O)[C@@H](CO)O3)nc2c1	.	.	-	.	.	.
COc1ccnc(Oc2ccccc2)c1C#N	-	-	-	-	-	-
CCOc1ccc(NC(=O)NCc2cccn2C)cc1	-	-42	-	-	-	-
